SMILES strings stand for the structures. The panel holds about 83,000 compounds, 20% with a hit somewhere; the sample as a whole holds those more often.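 Testing used 96-well plates and a 48-hour single-concentration exposure. Example: -40 means 40% of the starting cells died.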 The source made the active and inactive calls.

The text below walks through data of PubChem BioAssay (NCI).

In this assay the test system is HOP-92 NSCLC. The assay is described as follows: NCI-60 one-dose screen, 48 h (100 = growth as untreated, 0 = no growth, -100 = all killed). To be noted: 10 µM unless noted. On the procedure:
Growth inhibition of the HOP-92 human Non-Small Cell Lung tumor cell line is measured as a screen for anti-cancer activity. Cells are grown in 96 well plates and exposed to the test compound for 48 hours. Compounds are tested at a single concentration, which is 10^-5 M for most compounds. The reported endpoint is percent growth (GI% or GIPRCNT), where numbers from 0 - 100% represent growth inhibition, and numbers from -100% - 0 represent cell death. For example, a value of 40 represents 60% growth inhibition. A value of 0 means no net growth occurred over the course of the experiment. A value of -40 indicates 40% of cells at the beginning of the experiment died by the end of the experiment. A value of -100 means all cells are dead at the end of the experiment.
NCI-60 Human Tumor Cell Lines Screen was performed using the standard one-dose NCI protocol, which is described in more detail at https://dtp.cancer.gov/discovery_development/nci-60/default.htm.
Compounds with GIPRCNT values below 10 were considered active. Activity score was based on GIPRCNT using the following formula: […]
Score is 0 for GIPRCNT values of 100 or above, 50 for GIPRCNT values of 0, and 100 for GIPRCNT values of -100.
On to `COC(=O)C1=Nc2ccc(F)cc2/C1=C/c1sc(=S)[nH]c1O`, for which the growth was 22.9% (inactive).

On to `COc1cc(/C=C2\Oc3cc(OCCCN4CCCC4)ccc3C2=O)cc(OC)c1`, for which the growth is 67.6% (inactive).

As for `COC(=O)c1ccc(NC(=O)CSc2nc3ccccc3c(=O)n2-c2ccccc2)cc1`, the growth was 79.7% (inactive).

On to `O=C(Nc1ccc(F)cc1F)c1cc(I)ccc1O`, for which the growth is -20% (active).

On to `NS(=O)(=O)c1ccc(CCN=C=S)cc1`, for which the growth is 23.4% (inactive).

As for `COc1ccccc1C(=O)/C=C/c1ccccc1`, the growth is 80.6% (inactive).

As to `O=C1/C=C/[C@@H](O)[C@@H]2C[C@@H](O)C[C@H]2/C=C/CCCCO1`, the growth was -3.95% (active).

As to `O=c1oc2ccc(I)cc2c(=O)n1-c1ccc(Br)cc1F`, the growth was -11.7% (active).

Take `CCN1C(=O)N(CC)C2Nn3c(s/c(=C\c4ccccc4F)c3=O)=NC21` (stereo not given): the growth was 67.5% (inactive).

As for `COc1cc(CNC(=O)c2ccsc2Nc2ccnc(C(F)(F)F)c2)ccc1O`, the growth is 81.3% (inactive).

As to `O=C(Nc1ccc(I)cc1F)c1cc(F)ccc1O`, the growth was -9.55% (active).

For `O=C(/C=C/c1ccc(C(F)(F)F)cc1)c1ccc(Nc2nc(NCCO)nc(Nc3ccc(Cl)cc3)n2)cc1`, the growth was 70.5% (inactive).

For `CN=c1ccc2nc3ccc(N)cc3sc-2c1`, the growth was 53.5% (inactive).

As for `O=[N+]([O-])c1cc2c(ccc3occc32)o1`, the growth is 26.6% (inactive).

For `COc1c2ccoc2c(/C=C/C=O)c2oc(-c3ccccc3)cc(=O)c12`, the growth was 105% (inactive).

Consider `Nc1nonc1-n1nncc1-c1cccnc1`, for which the growth was 99.8% (inactive).

For `CC(=Nc1ccccc1)C1=C(O)C(Cc2ccc(F)cc2)NC1=O` (stereo not given), the growth was 72.4% (inactive).

For `CC1(C)CC2(C)OC2C2(C1)N=NC(=Nc1ccccc1)O2` (stereo not given), the growth is 87.6% (inactive).

On to `COc1ccc(-n2c(C(O)c3ccccc3)n[nH]c2=S)cc1` (stereo not given), for which the growth was 83.6% (inactive).

Regarding `COc1ccc(C2Nc3ncnc(N)c3N=C3c4ccccc4C(=O)C32)cc1` (stereo not given), the growth is 55.4% (inactive).

As for `O=c1cc(-c2ccccc2)oc2cc(OCc3cn(Cc4ccc(F)cc4)nn3)cc(OCc3cn(Cc4ccc(F)cc4)nn3)c12`, the growth is -18% (active).

Take `COc1cccc(C2=NN3C(C2)c2ccccc2OC3c2ccc(/C=C3\SC(=O)NC3=O)cc2)c1` (stereo not given): the growth is 106% (inactive).

As for `COc1cc(NC(=O)CCSc2nc3ccccc3c(=O)n2CCc2ccccn2)cc(OC)c1OC`, the growth is 89.1% (inactive).

`O=C(Nc1ccc(Br)cc1F)c1cc(Cl)ccc1O`: the growth was -18.8% (active).

With `CCOC(=O)C1(C(=O)OCC)N=C(c2ccccc2)C=C1c1ccccc1`, the growth is 66.5% (inactive).

`CC(=O)O[C@@H]1/C=C/C(=O)N[C@@H](C)CCC/C=C/[C@@H]2CCC[C@H]21`: the growth is 92.9% (inactive).

`Cn1c(C(=O)c2cccc3ccccc23)nc2ccccc21`: the growth is 34% (inactive).

For `CCOC(=O)c1cc2c(n1Cc1ccccc1)-c1oncc1CCC2`, the growth was 86.3% (inactive).

Turning to `O=C1c2ccccc2C(=O)c2c1ccc1[nH]c(CCl)nc21`, the growth is 32% (inactive).

For `O=C(Nc1ccc(N2CCNCC2)cc1)c1[nH]ncc1Nc1ncnc2sc3c(c12)CCC3`, the growth was -56.7% (active).

`COC(=O)[C@@H]1CCCN1C(=O)[C@H]1CCCN1C(=O)[C@@H](Cc1c[nH]c2ccccc12)NC(=S)Nc1cc(C(F)(F)F)cc(C(F)(F)F)c1`: the growth is 80.9% (inactive).

On to `O=c1oc2ccc(Cl)cc2c(=O)n1-c1cc(C(F)(F)F)cc(C(F)(F)F)c1`, for which the growth was -7% (active).

With `CCOc1cccc(/C=N\Nc2nc(=O)cc(C(=O)OC)s2)c1O`, the growth is 60.1% (inactive).

For `CCN1C(=O)N(CC)C2C1NC(=S)N2/N=C/C=C/c1ccccc1OC` (stereo not given), the growth is 18.4% (inactive).

Take `COc1c(B(O)O)cccc1-c1nc2ccc3n[nH]c(F)c3c2c2c1CCCC2`: the growth is 78.6% (inactive).

Consider `CCCC(c1nnnn1C1CCCCC1)N1CCN(C(=O)c2ccco2)CC1` (stereo not given), for which the growth is 47.6% (inactive).

As for `COc1cccc2c(=O)c3c(sc12)c(NCCCNCCO)nc1ccccc13`, the growth is 10.2% (inactive).

As for `O=C(CSc1ncccc1C(=O)O)Nc1ccc(Oc2ccccc2)cc1`, the growth was 102% (inactive).

Regarding `Cc1ccc(NC2=CC(=O)C(=O)c3ccccc32)c(C)c1`, the growth is 123% (inactive).

Regarding `O=C1c2ccc3c4c(ccc(c24)C(=O)N1CCCCO)C(=O)N(CCCCO)C3=O`, the growth is 16% (inactive).
